Data on 62 compounds can be found in PubChem BioAssay AID720488 (Milwaukee Institute for Drug Discovery, 2013).

About 960 (6%) of roughly 16,000 compounds were called active. Many of the other results were omitted from the sample, so actives are more common in it than they were. Unmarked numbers belong to inactive results.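 How the source made its calls: active means compound fluorescence over control fluorescence at most 0.8, a quencher, or at least a set upper limit, an enhancer; inactive means ratio between 0.8 and the set upper limit.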

The nature of the assay: Cy5 fluorescence quenchers or enhancers, artefact control for HCV NS3 helicase inhibitor project, biochemical, ChemBridge library, Cy5 readout (AID 720488). The conditions noted are these: Cy5-dT15 DNA with NS3h, at 100 µM, actives lie on both sides, signal over control mean, under 1 quenches.
`CCOC(=O)c1sc(NC(=O)c2ccc(OC)cc2)c(C(=O)OCC)c1C`: the fluorescence interference ratio is 1.02.
Take `CCN(CC)c1ccc(/C=C2\C(=O)NC(=O)N(C)C2=O)cc1`: the fluorescence interference ratio was 1.29 (active).
Next, `Cc1cccc(C(=O)Nc2cccc(NC(=O)COc3ccccc3Cl)c2)c1`: 0.946; `O=C(CN1C(=O)c2ccc([N+](=O)[O-])cc2C1=O)Nc1cc(Cl)ccc1C(=O)O`: 0.984; `CCOC(=O)c1sc(NC(=O)COc2ccc(C)cc2C)c(C(=O)OCC)c1C`: 0.985.
The result for `CCN(CC)c1ccc(/C=C2\C(=O)NC(=O)N(c3ccc(OC)cc3)C2=O)c(OC)c1` reads 1.26 (active).
For `CCC(=O)NC(N)=Nc1nc(C)c2cc(C)cc(C)c2n1`, the fluorescence interference ratio was 1.11.
`COCCCNC(=O)C(=O)NCCc1ccc(OC)c(OC)c1`: the fluorescence interference ratio was 0.956.
Next, `Cc1ccc(/C=C/C(=O)Nc2cccc([N+](=O)[O-])c2)o1`: 0.895.
Next, `Cc1ccc(C(=O)Nc2cccc(-c3nc4ccccc4o3)c2C)cc1`: 0.985.
Next, `CC1CCN(c2ccc([N+](=O)[O-])c(SCCO)c2)CC1`: 0.613 (active); `COc1ccc(N(CC(=O)Nc2ccc(C(C)C)cc2)S(=O)(=O)c2ccc(C)cc2)c(OC)c1`: 1.04.
Take `O=C(CSc1ccc(Cl)cc1Cl)Nc1cccc([N+](=O)[O-])c1`: the fluorescence interference ratio is 0.897.
For the compound `NC(=NS(=O)(=O)c1ccccc1)c1ccc(Cl)cc1`, the fluorescence interference ratio is 1.06.
The result for `O=C(NCCN1CCN(S(=O)(=O)c2ccccc2)CC1)C(=O)Nc1ccc(Br)cc1` reads 1.01.
The result for `CS(=O)(=O)N1CCN(C(=O)Cc2ccccc2)CC1` reads 0.765 (active); that for `CCOC(=O)c1ccccc1NC(=O)/C(=C/c1cccc([N+](=O)[O-])c1)NC(=O)c1ccccc1`, 1.01.
Next, `O=C(NCCCN1CCOCC1)C(=O)Nc1ccc(F)cc1`: 1.06; `O=c1oc2cc(OC/C=C/c3ccccc3)ccc2c2ccccc12`: 1.11.
For `CC(=O)c1ccc(NC(=O)c2c(Cl)cccc2Cl)cc1`, the fluorescence interference ratio is 1.03.
Next, `COC(=O)c1c(C)oc2ccc(OCC(=O)c3ccccc3)cc12`: 0.818; `O=C(COc1ccccc1Cl)Nc1ccc(O)cc1C(=O)O`: 1.
The result for `Cc1cccc(N=C2NC(=O)/C(=C\c3ccc([N+](=O)[O-])cc3)S2)c1C` reads 0.748 (active); that for `O=C(/C=C/c1ccccc1)NC(=S)Nc1ccc([N+](=O)[O-])cc1`, 1.02.
The result for `COc1ccc(C2=CC=C(c3ccc(OC)cc3)C2)cc1` reads 0.865.
For `CCC(=O)Nc1ccc(-c2nc3ccccc3o2)cc1`, the fluorescence interference ratio is 0.946.
In the case of `CCCOc1ccc(C(=O)Nc2ccc(-c3nc4ccccc4o3)c(O)c2)cc1`, the fluorescence interference ratio is 1.03.
The result for `NC(=O)NC(c1ccccc1)c1ccc(I)cc1` (configuration not stated) reads 1.01; that for `O=C(CN(c1ccc(Br)cc1)S(=O)(=O)c1ccccc1)NCC1CCCO1` (configuration not stated), 1.03; that for `CCOC(=O)c1ccc(NC2C=CS(=O)(=O)C2)cc1` (configuration not stated), 0.986.
The result for `CCOC(=O)C1CCN(C(=O)Nc2ccc(Cl)cc2)CC1` reads 1.01; that for `COc1ccc(C(=O)COc2cc3c(C(=O)OC(C)C)c(C)oc3cc2Br)cc1`, 1.
On to `O=C1/C(=C\c2cn(Cc3ccccc3F)c3ccccc23)SC(=S)N1c1ccc([N+](=O)[O-])cc1`, for which the fluorescence interference ratio was 0.998.
The result for `O=[N+]([O-])c1ccc(N2CCN(CCO)CC2)cc1NC(c1ccccc1)c1ccccc1` reads 0.793 (active).
The result for `C=CCN1C(=O)/C(=C/c2ccccc2OCc2ccc([N+](=O)[O-])cc2)SC1=S` reads 1.07; that for `CCNC(=O)NC1C(NC(=O)NCC)N(C)C(=O)N1C` (configuration not stated), 0.995; that for `CCOc1cc(/C=C(\C#N)c2nc3ncc(Br)cc3[nH]2)ccc1O`, 0.791 (active).
Take `O=C(c1ccc(Cl)cc1)N1N=C(c2ccc(F)cc2)CC1(O)C(F)(F)F` (configuration not stated): the fluorescence interference ratio was 0.933.
Next, `CCOc1ccc(C(=O)Nc2cc3nn(-c4ccc(C)cc4)nc3cc2C)cc1[N+](=O)[O-]`: 1.04; `O=Cc1ccc(/C=C2/SC(=S)N(c3cccc(Cl)c3)C2=O)cc1`: 1.1; `COc1ccc2[nH]cc(CCNC=O)c2c1`: 1.01.
In the case of `CCN1C(=O)C(=Cc2ccc(O)cc2)C(=O)NC1=S`, the fluorescence interference ratio was 1.02.
In the case of `COCCCNC(=O)CN(c1ccc(OC)cc1OC)S(=O)(=O)c1ccc(C)cc1`, the fluorescence interference ratio is 1.23 (active).
In the case of `COc1cc(/C=C2/C(=O)NC(=O)N(c3ccc(C)cc3)C2=O)ccc1OCCOc1ccc([N+](=O)[O-])cc1`, the fluorescence interference ratio was 0.823.
In the case of `CCN1C(=O)/C(=C\c2cn(Cc3ccc(F)cc3)c3ccccc23)SC1=S`, the fluorescence interference ratio is 1.07.
The result for `O=C1/C(=C\c2cccc(C(F)(F)F)c2)SC(=S)N1c1ccccc1` reads 1.08; that for `COc1ccccc1CN1CCN(C(=O)c2ccc([N+](=O)[O-])cc2)CC1`, 1.03; that for `CSc1ccc(C=Nc2ccc(C#N)cc2)cc1`, 1.07.
Regarding `Cn1cnc2c1c(=O)n(Cc1ccc(F)cc1)c(=O)n2C`, the fluorescence interference ratio was 1.12.
Next, `CCc1ccc(N2C(=O)/C(=C/c3cc(C)n(-c4cccnc4)c3C)C(=O)NC2=S)cc1`: 1.1; `CC(=O)c1cccc(NC(=O)c2ccc(N(Cc3ccc(Cl)cc3)S(C)(=O)=O)cc2)c1`: 0.635 (active).
Regarding `S=C(Nc1ccccc1)Nc1ccccc1NC(=S)Nc1ccccc1`, the fluorescence interference ratio is 1.03.
For the compound `CCOc1ccccc1NC(=O)Cc1ccccc1`, the fluorescence interference ratio is 1.03.
On to `COc1ccc(N(CC(=O)NCc2ccncc2)S(=O)(=O)c2ccc(C)cc2)cc1`, for which the fluorescence interference ratio is 0.919.
As to `Nc1ccc(Sc2ccccc2[N+](=O)[O-])cc1`, the fluorescence interference ratio was 0.899.
Next, `COc1ccc(S(=O)(=O)N(CCc2ccccc2)CC(=O)Nc2ccccc2F)cc1`: 1; `C/C(=N/NS(=O)(=O)c1ccccc1)c1cccc(Br)c1`: 1.04; `CCc1ccccc1NC(=O)/C(=C/c1ccccc1)c1ccccc1`: 0.606 (active).
Next, `CC1(C(=O)Nc2ccccc2Cl)CC2c3ccccc3C1c1ccccc12` (configuration not stated): 0.972; `COc1ccc(S(=O)(=O)Nc2cc(Br)c(O)c(Br)c2)cc1`: 0.972.
Next, `COC(=O)c1ccc(COc2ccc3c4c(c(=O)oc3c2)CCC4)cc1`: 0.926.
Regarding `C=C(C)Cn1c(-c2ccc([N+](=O)[O-])cc2)n[nH]c1=S`, the fluorescence interference ratio is 1.03.
